According to PubChem BioAssay:
Entries with a potency or affinity are not part of this list. Inconclusive results are not listed. The source made the active and inactive calls. Unless noted, the rule behind the calls is not given here.

Experiments:
[1] = RMG-1 ovarian cancer cell viability loss – cherry-pick, dose response (AID 687029;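 active = signal drop whose fitted half-maximal concentration is at most twice the top valid dose, in every test run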;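 note: cells exposed to compound for 96 hours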); conditions: RMG-1 viability, CellTiterGlo ATP luminescence, 96 h; series mostly up to 35 µM
[2] = IOSE-T80 viability loss, PAX8-independent line – cell-based, cherry-pick, selectivity assay for PAX8 inhibitor project, dose response (AID 687032;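 active = fitted half-maximal concentration for viability loss no higher than twice the top valid dose, in every repeat run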;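 note: cells exposed to compound for 96 h before reading; 0% = neutral control wells and -100% = 2 µM mitoxantrone kill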); conditions: CellTiterGlo ATP luminescence, 96 h; series mostly up to 35 µM
[3] = general cell-killing toxicity readout – plate reader, dry powder samples, cytotoxicity control for PAX8 inhibitor project, dose response (AID 743021); conditions: cell line, non-specific cytotoxicity counter-screen; series mostly up to 35 µM
[4] = IGROV1 cell killing – plate reader, dry powder samples, PAX8 inhibitor project, dose response (AID 743043); conditions: IGROV1 ovarian cancer cell cytotoxicity; series mostly up to 35 µM;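 note: more negative means fewer viable cells or more cytotoxicity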
[5] = toxicity toward immortalized ovarian surface epithelium – cell-based, plate reader, dry powder samples, cytotoxicity control for PAX8 inhibitor project, dose response (AID 743045); conditions: IOSE-T80 ovarian epithelial cells; series mostly up to 35 µM;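 note: 0% = neutral control median and -100% = positive control median; more negative values mean more cell killing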
[6] = A2780 cell killing – plate reader, dry powder samples, cytotoxicity control, dose response (AID 743046); conditions: A2780 ovarian cancer cytotoxicity; series mostly up to 35 µM;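 note: 0% = neutral control wells and -100% = cytotoxic reference compound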
[7] = OVCAR-3 cell viability loss – plate reader, dry powder samples, PAX8 inhibitor project, dose response (AID 743044); conditions: NIH:OVCAR-3 ovarian cancer cell viability; max activity: at 35 µM, stronger effect = lower value unless noted; series mostly up to 50 µM
[8] = OVCAR8 cell viability loss – plate reader, dry powder samples, PAX8 project, dose response (AID 743197); conditions: series mostly up to 35 µM

Measured: max activity

COc1ccc(NC(=O)N(C)C[C@H]2OCCCC[C@@H](C)Oc3ccc(NC(=O)Nc4ccc(C(F)(F)F)cc4)cc3C(=O)N([C@@H](C)CO)C[C@@H]2C)cc1
not listed: [7] | [8]
inactive: all other assays above

C[C@@H]1CCCCO[C@H](CN(C)CC2CCCCC2)[C@H](C)CN([C@@H](C)CO)C(=O)c2cc(NS(=O)(=O)c3ccc(Cl)cc3)ccc2O1
inactive: [1] | [2] | [3] | [4] | [7] 13.1% [at 0.5 µM, stronger effect = lower value] | [5] | [6] | [8]

C[C@@H]1CCCCO[C@@H](CN(C)Cc2ccc(C(F)(F)F)cc2)[C@@H](C)CN([C@@H](C)CO)C(=O)c2cc(NS(=O)(=O)c3ccc(Cl)cc3)ccc2O1
inactive: [1] | [2] | [3] | [5] | [6]

Cc1ccc(S(=O)(=O)Nc2ccc3c(c2)C(=O)N([C@@H](C)CO)C[C@H](C)[C@H](CN(C)Cc2ccc(C(F)(F)F)cc2)OCCCC[C@H](C)O3)cc1
inactive: [1] | [2] | [3] | [5] | [6]

C[C@@H]1CN([C@@H](C)CO)C(=O)Cc2cc(NC(=O)Nc3ccccc3)ccc2O[C@H]1CN(C)Cc1ccc(Oc2ccccc2)cc1
inactive: [1] | [2] | [3] | [7] -64.8% | [5] | [6] | [8]

C[C@H]1CCCCO[C@H](CN(C)Cc2ccc(Cl)c(Cl)c2)[C@@H](C)CN([C@@H](C)CO)C(=O)c2cc(NC(=O)Nc3ccc(C(F)(F)F)cc3)ccc2O1
inactive: [1] | [2] | [3] | [5] | [6]

CC(C)CC#Cc1ccc2c(c1)O[C@@H](CN(C)Cc1ccncc1)[C@H](C)CN([C@H](C)CO)S2(=O)=O
inactive: [1] | [2] | [3] | [4] | [6]

C[C@H]1CCCCO[C@H](CN(C)C(=O)Nc2ccc(C(F)(F)F)cc2)[C@@H](C)CN([C@@H](C)CO)C(=O)c2cc(NC(=O)Nc3ccccc3)ccc2O1
inactive: [1] | [2] | [3] | [5]

Cc1ccc(S(=O)(=O)Nc2ccc3c(c2)C(=O)N([C@@H](C)CO)C[C@H](C)[C@@H](CN(C)C(=O)Nc2cccc4ccccc24)OCCCC[C@@H](C)O3)cc1
not listed: [7]
inactive: all other assays above

C[C@@H]1CN([C@@H](C)CO)S(=O)(=O)c2ccc(C#Cc3ccccc3F)cc2O[C@H]1CN(C)C(=O)c1ccc2c(c1)OCO2
inactive: [1] | [2] | [3] | [5]

C[C@@H]1CN([C@@H](C)CO)C(=O)c2c(c3ccccc3n2C)-c2ccccc2CO[C@@H]1CN(C)S(=O)(=O)c1ccc(C(F)(F)F)cc1
inactive: [1] | [2] | [3] | [7] -38.5% | [5] | [6] | [8]

COc1ccc2c3c(n(C)c2c1)[C@H](CO)N(Cc1ccccc1)CC31CCN(S(=O)(=O)c2ccc(C)cc2)CC1
inactive: [1] | [2] | [3] | [5]

C[C@H]1CCCCO[C@@H](CN(C)S(=O)(=O)c2ccccc2)[C@@H](C)CN([C@@H](C)CO)C(=O)c2cc(NC(=O)Nc3ccc(C(F)(F)F)cc3)ccc2O1
inactive: [1] | [2] | [3] | [5] | [6]

C[C@@H]1CCCCO[C@H](CN(C)C(=O)Nc2ccc(C(F)(F)F)cc2)[C@@H](C)CN([C@@H](C)CO)C(=O)c2cc(NS(=O)(=O)c3ccc(Cl)cc3)ccc2O1
inactive: [1] | [2] | [3] | [5]

Cc1ccc(S(=O)(=O)Nc2ccc3c(c2)C(=O)N([C@H](C)CO)C[C@@H](C)[C@@H](CN(C)CC2CCCCC2)OCCCC[C@@H](C)O3)cc1
inactive: [1] | [2] | [3] | [5]

Cn1nnnc1Sc1ncnc2scc(-c3ccc(F)cc3)c12
inactive: [1] | [2] | [3] | [7]

C[C@@H]1CN([C@H](C)CO)C(=O)c2cc(NS(=O)(=O)c3ccc(F)cc3)ccc2O[C@@H](C)CCCCO[C@H]1CN(C)Cc1ccc(C(F)(F)F)cc1
inactive: [1] | [2] | [3] | [5] | [6]
